From PubChem BioAssay (NCATS)
Records with an inconclusive call do not appear. Active and inactive are the calls of the source. Unless noted, calls come from the whole dose curve. Residues, ends and D or L forms follow the SMILES beside them.

Tests used:
[1] = qHTS for Inhibitors of the Functional Ribonucleoprotein Complex (vRNP) of Lassa (LASV) Arenavirus: LASV Primary Screen - GLuc reporter signal (AID 1347082; calls by dose curve; tested in HEK293 reporter line; note: nearly all actives have a fitted effect of over 60% in size)
[2] = qHTS for Inhibitors of the Functional Ribonucleoprotein Complex (vRNP) of Lassa (LASV) Arenavirus: Viability assay - alamar blue signal for LASV Primary Screen (AID 1347083; calls by dose curve; tested in HEK293 reporter line; note: nearly all actives have a fitted effect of over 80% in size)
[3] = qHTS for Inhibitors of the Functional Ribonucleoprotein Complex (vRNP) of Lymphocytic Choriomeningitis Arenaviruses (LCMV): Viability assay - alamar blue signal for LCMV Primary Screen (AID 1347085; calls by dose curve; tested in HEK293 reporter line; note: nearly all actives have a fitted effect of over 80% in size)
[4] = biological target: Nucleoprotein (Lymphocytic choriomeningitis virus (strain Armstrong)) (UniProt P09992); assay: qHTS for Inhibitors of the Functional Ribonucleoprotein Complex (vRNP) of Lymphocytic Choriomeningitis Arenaviruses (LCMV): LCMV Primary Screen - GLuc reporter signal (AID 1347086); note: nearly all actives have a fitted effect of over 70% in size

Measured: Potency
Note: series mostly up to about 57 µM.

Nucleoprotein (Lymphocytic choriomeningitis virus (strain Armstrong)), sequence (P09992 whole entry, looked up): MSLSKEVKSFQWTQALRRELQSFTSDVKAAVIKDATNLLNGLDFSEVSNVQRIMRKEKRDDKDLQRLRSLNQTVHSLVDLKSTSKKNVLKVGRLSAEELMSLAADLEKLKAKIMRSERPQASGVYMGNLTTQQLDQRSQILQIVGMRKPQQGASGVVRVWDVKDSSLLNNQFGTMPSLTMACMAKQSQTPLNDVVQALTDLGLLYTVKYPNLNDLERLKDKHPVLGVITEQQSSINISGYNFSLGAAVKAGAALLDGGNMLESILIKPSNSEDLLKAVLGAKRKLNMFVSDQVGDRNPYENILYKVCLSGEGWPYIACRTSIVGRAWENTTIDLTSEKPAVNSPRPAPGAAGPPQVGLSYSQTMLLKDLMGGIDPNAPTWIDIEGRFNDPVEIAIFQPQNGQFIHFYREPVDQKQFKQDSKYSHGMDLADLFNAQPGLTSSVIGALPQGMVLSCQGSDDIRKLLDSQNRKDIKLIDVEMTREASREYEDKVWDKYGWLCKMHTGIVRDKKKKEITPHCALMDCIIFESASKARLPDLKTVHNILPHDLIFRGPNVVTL

CCC1(C)CC(=O)NC1=O (configuration not stated)
inactive: all assays above

COc1c(N2C[C@@H]3CCCN[C@@H]3C2)c(F)cc2c(=O)c(C(=O)O)cn(C3CC3)c12
inactive: all assays above

CN=C(NC#N)NCCSCc1nc[nH]c1C
inactive: all assays above

CC(=O)Oc1ccc(C)cc1
inactive: all assays above

O=C(O)CCc1nc2ccccc2[nH]1
inactive: all assays above

O=C(O)c1ccc[n+]([O-])c1
inactive: all assays above

O=C(O)Cc1ccc(OCCNC[C@H](O)c2ccccc2)cc1
inactive: all assays above

CN[C@@H]1[C@@H](O)[C@@H](O[C@@H]2[C@H](O)[C@H](O[C@H]3OC(CN)=CC[C@H]3N)[C@@H](N)C[C@H]2N)OCC1(C)O (some centres not stated)
inactive: all assays above

Cc1cccc(C)c1NC(=O)CN(CC(=O)O)CC(=O)O
inactive: all assays above

CC(C)C[C@H](NC(=O)CNC(=O)[C@H](Cc1ccc(O)cc1)NC(=O)[C@H](CO)NC(=O)[C@H](Cc1c[nH]c2ccccc12)NC(=O)[C@H](Cc1cnc[nH]1)NC(=O)[C@@H]1CCC(=O)N1)C(=O)N[C@@H](CCCN=C(N)N)C(=O)N1CCC[C@H]1C(=O)NCC(N)=O (stereo in doubt)
inactive: all assays above

CC(=O)N(CC(O)CO)c1c(I)c(C(=O)NCCO)c(I)c(C(=O)NCC(O)CO)c1I (configuration not stated)
inactive: all assays above

CC(C)NNC(=O)c1ccncc1
inactive: all assays above

CC(C)(CO)[C@@H](O)C(=O)NCCCO
inactive: all assays above

CCCCCN(CCCOC)C(=O)C(CCC(=O)O)NC(=O)c1ccc(Cl)c(Cl)c1 (configuration not stated)
inactive: all assays above

COc1ccc(/C=N/NC(=O)c2ccncc2)cc1OC
inactive: all assays above

NCCCCCC(=O)O
inactive: all assays above

CCO[C@H](Cc1ccc(OCCc2ccc(OS(C)(=O)=O)cc2)cc1)C(=O)O
inactive: all assays above

CCN1CC(CCN2CCOCC2)C(c2ccccc2)(c2ccccc2)C1=O (configuration not stated)
inactive: all assays above

Clc1cccc(C(c2ccc3nc[nH]c3c2)n2ccnc2)c1 (configuration not stated)
inactive: all assays above

Cc1cccc(C)c1NC(=O)CN1CCCCCC1
inactive: all assays above

CN(C)CCc1c[nH]c2ccc(Cn3cncn3)cc12
inactive: all assays above

CO/N=C(/C(=O)N[C@@H]1C(=O)N2C(C(=O)[O-])=C(C[n+]3ccn4ncccc43)CS[C@H]12)c1nsc(N)n1
inactive: all assays above

CCCCCCCCCCCC(=O)[O][Sn]([CH2]CCC)([CH2]CCC)[O]C(=O)CCCCCCCCCCC
inactive: all assays above

CCN(CC)CCOC(=O)c1ccc(N)cc1
inactive: all assays above

CCCCCCCCCCCCCCCCO
inactive: all assays above

COC(=O)c1ccccc1C(=O)c1ccc(OCCN2CCCCC2)cc1
inactive: all assays above

O=c1[nH]c(=O)n([C@H]2O[C@H](CO)[C@@H](O)[C@@H]2O)cc1/C=C\Br
inactive: all assays above

Nc1ccc(S(=O)(=O)c2ccc(N)cc2)cc1
inactive: all assays above

O=C1CC[C@H](C(=O)N2CCCCC2)N1
inactive: all assays above

O=c1[nH]c(=O)n([C@H]2CCCO2)cc1F
inactive: all assays above

CCCCOC(=O)CC(CC(=O)OCCCC)(OC(C)=O)C(=O)OCCCC
inactive: all assays above

CCCC(=O)OCOC(=O)C1=C(C)NC(C)=C(C(=O)OC)C1c1cccc(Cl)c1Cl (configuration not stated)
inactive: all assays above

COc1ccc2cc1Oc1cc3c(cc1OC)CC[N+](C)(C)[C@H]3Cc1ccc(cc1)Oc1c(OC)c(OC)cc3c1[C@@H](C2)[N+](C)(C)CC3
inactive: all assays above

CCCc1c2oc(C(=O)O)cc(=O)c2cc2c(=O)cc(C(=O)O)n(CC)c12
inactive: all assays above

O=C1CC(c2ccc(Cl)cc2)CC(=O)N1
inactive: all assays above

COC(=O)[C@H](Cc1ccccc1)NC(=O)[C@@H](N)CC(=O)O (H-Asp-Phe-OMe)
inactive: all assays above

Cc1nc([N+](=O)[O-])cn1-c1ccc([N+](=O)[O-])cc1
inactive: all assays above

CCOC(=O)C1=C[C@@H](OC(CC)CC)[C@H](NC(C)=O)[C@@H](N)C1
inactive: all assays above

C[C@@H]1CN(c2c(F)c(F)c3c(=O)c(C(=O)O)cn(C4CC4)c3c2F)C[C@H](C)N1
inactive: all assays above

COc1ccc(C(=O)c2ccccc2O)c(O)c1
inactive: all assays above

C[N+](C)(C)CCCCCC[N+](C)(C)C
inactive: all assays above

COc1ccc(C(=O)CC(=O)c2ccc(C(C)(C)C)cc2)cc1
inactive: all assays above

Cc1ccc(C(C)C)cc2c(C)ccc1-2
inactive: all assays above

CCOC(=O)[C@H](CCc1ccccc1)N[C@@H](C)C(=O)N1CCC[C@H]1C(=O)O
inactive: all assays above

O=C(O)CCCC[C@@H]1SC[C@@H]2NC(=O)N[C@@H]21
inactive: all assays above

COc1ccccc1OCC1CNC(=O)O1 (configuration not stated)
inactive: all assays above

CC(C)(Oc1ccc(Cl)cc1)C(=O)OCCCOC(=O)C(C)(C)Oc1ccc(Cl)cc1
inactive: all assays above

CC[N+](CC)(CCNC(=O)C(=O)NCC[N+](CC)(CC)Cc1ccccc1Cl)Cc1ccccc1Cl
inactive: all assays above
